Results reported in PubChem BioAssay (NCI).
This is part of a sample that, as a whole, favours compounds with a hit. Of some 83,000 tested, about 20% had one in any assay.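 Activity criterion: percent growth below 10, measured after cells in 96-well plates were exposed to a single compound concentration for 48 hours.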 Active and inactive are the calls of the source.

Columns and labels:
Test in all cases: NCI-60 one-dose screen, 48 h (100 = growth as untreated, 0 = no growth, -100 = all killed)
[1] = test system: HCT-15 colon; details: 10 µM unless noted
[2] = test system: HT29 colon; details: 10 µM unless noted
[3] = test system: SNB-19 CNS; details: 10 µM unless noted
[4] = test system: U251 CNS; details: 10 µM unless noted
[5] = test system: PC-3 prostate; details: 10 µM unless noted
[6] = test system: UACC-62 melanoma; details: 10 µM unless noted
[7] = test system: LOX IMVI melanoma; details: 10 µM unless noted
[8] = test system: SK-MEL-28 melanoma; details: 10 µM unless noted
[9] = test system: SK-MEL-2 melanoma; details: 10 µM unless noted
[10] = test system: EKVX NSCLC; details: 10 µM unless noted
[11] = test system: SN12C renal; details: 10 µM unless noted
[12] = test system: UO-31 renal; details: 10 µM unless noted
[13] = test system: TK-10 renal; details: 10 µM unless noted
[14] = test system: ACHN renal; details: 10 µM unless noted
[15] = test system: CAKI-1 renal; details: 10 µM unless noted
[16] = test system: CCRF-CEM leukemia; details: 10 µM unless noted
[17] = test system: MOLT-4 leukemia; details: 10 µM unless noted
[18] = test system: SK-MEL-5 melanoma; details: 10 µM unless noted
[19] = test system: A498 renal; details: 10 µM unless noted
[20] = test system: SNB-75 CNS; details: 10 µM

Measured: growth

O=C1/C(=C/c2ccccc2)Oc2ccc(O)c(I)c21
inactive: [1] 94.5% | [2] 105% | [3] 99.1% | [4] 93% | [5] 89.6% | [6] 86.1% | [7] 93.8% | [8] 112% | [9] 95.3% | [10] 50.8% | [11] 85.7% | [12] 58.5% | [13] 181% | [14] 103% | [15] 78.6% | [16] 94.7% | [17] 95.6%

CC(O)CN1CCCCC1 (configuration not stated)
inactive: [1] 107% | [2] 92.3% | [3] 100% | [5] 102% | [18] 105% | [6] 101% | [7] 101% | [8] 109% | [9] 113% | [10] 105% | [11] 96.8% | [12] 86.3% | [13] 110% | [14] 108% | [15] 95.7% | [19] 94.5%

CCN(CC)c1ccc(/C=C2\Oc3ccc(O)c(I)c3C2=O)cc1
inactive: [1] 37% | [2] 72.4% | [3] 49.7% | [4] 49.1% | [5] 52.8% | [6] 49.8% | [7] 34.2% | [8] 74.3% | [9] 62.3% | [10] 73.3% | [11] 76.9% | [12] 46.3% | [13] 74.2% | [14] 54.9% | [15] 68.4% | [16] 13.3% | [17] 16.4%

CCCCCCCC[C@@H](O)CC(=O)N[C@@H](CC(N)=O)C(=O)N[C@@H](CCC(N)=O)C(=O)N[C@@H](CC(=O)c1cc(C)cc(O)c1C(=O)c1c(O)cccc1O)CC(C)C
inactive: [1] 45.6% | [3] 23.8% | [5] 10.8% | [18] 16.1% | [7] 12.5% | [10] 61.1% | [11] 25.4% | [12] 63.2% | [14] 31.9% | [15] 40.6% | [16] 11.6% | [17] 14%
active: [2] 2.56% | [4] 4.49% | [13] -6.12% | [19] -3.25%

O=c1cc/c(=N\Nc2ccccc2)c(=O)/c1=N/Nc1ccccc1
inactive: [1] 104% | [20] 106% | [3] 111% | [4] 104% | [5] 63.6% | [18] 87% | [6] 101% | [7] 89% | [8] 103% | [9] 126% | [10] 100% | [11] 112% | [12] 97.5% | [13] 170% | [14] 99.7% | [19] 93% | [16] 86.7% | [17] 106%

C=C1CCC2C3(C)COC(c4c(OC)cccc4OC)OC3CCC2(C)C1C/C=C1/C(=O)OCC1O (configuration not stated)
inactive: [1] 48.3% | [20] 50.8% | [3] 77.3% | [4] 35.4% | [5] 20.6% | [18] 64.7% | [6] 58.9% | [7] 15.7% | [8] 97.3% | [9] 50% | [10] 96.5% | [11] 28.2% | [12] 46.2% | [13] 50.5% | [14] 66% | [19] 102% | [17] 51.4%
active: [16] -33.1%

C=C[C@@H]1C[C@H](O)Cc2c(C)cc(C)cc2N1
active: [16] -19% | [17] -46.2%
inactive: [1] 101% | [20] 93.6% | [3] 109% | [4] 97.3% | [5] 88.6% | [18] 96.2% | [6] 98.2% | [7] 77.6% | [8] 102% | [9] 111% | [10] 86.9% | [11] 95.9% | [12] 96% | [13] 85.8% | [14] 103% | [15] 97.2% | [19] 89.9%

COc1cc(/C(C#N)=C/c2ccc3c(c2OC)OCO3)cc2c1OCO2
inactive: [1] 33% | [3] 31.2% | [5] 40.8% | [18] 36.9% | [6] 18.5% | [7] 24.2% | [8] 45.7% | [10] 45.9% | [11] 36.6% | [12] 41.7% | [13] 54.3% | [14] 51.6% | [15] 42.9% | [17] 50.6%
active: [2] 0.067% | [19] 8.92%

COc1ccc(-c2ccc(-c3ccc(C(=N)N)cn3)s2)cc1OC
inactive: [1] 99.8% | [2] 65.5% | [3] 94.7% | [5] 93.5% | [18] 88.7% | [6] 98.1% | [8] 98% | [9] 109% | [10] 89.1% | [11] 90.6% | [12] 85.7% | [13] 128% | [14] 93.8% | [15] 110% | [19] 78.5% | [16] 97.6% | [17] 72.2%

O=S(=O)(CC(O)(c1ccccc1)c1ccccc1)CC(O)(c1ccccc1)c1ccccc1
inactive: [1] 96.4% | [20] 58.4% | [3] 83.2% | [4] 70.7% | [5] 80.4% | [18] 88.6% | [6] 93.7% | [7] 76% | [8] 86% | [9] 109% | [10] 73.8% | [11] 90.1% | [12] 92.9% | [13] 107% | [14] 78.1% | [15] 66.9% | [19] 98.7% | [16] 64.8% | [17] 96.7%

COc1cc2c(cc1O)CCN1C[C@@H](CC(C)C)[C@@H](O)C[C@@H]21
inactive: [1] 106% | [20] 107% | [3] 102% | [4] 92.1% | [5] 86.3% | [18] 107% | [6] 93.1% | [7] 97.8% | [8] 106% | [9] 98.1% | [10] 95.3% | [11] 94.3% | [12] 88.4% | [13] 97% | [14] 103% | [15] 91.4% | [19] 107% | [16] 107% | [17] 95.4%

CN(C)c1nc2c(N)ncnc2n1C1OC(CO)C(O)C1O (configuration not stated)
inactive: [1] 104% | [20] 111% | [3] 107% | [4] 110% | [5] 94.2% | [18] 108% | [6] 99.1% | [7] 104% | [8] 122% | [9] 99.4% | [10] 112% | [11] 104% | [12] 79.5% | [13] 107% | [14] 99.4% | [19] 114% | [16] 105% | [17] 111%

CCOC(=O)CN1/C(=N/c2sc3c(c2C(=O)OCC)CCN(C(=O)OCC)C3)SC(=O)/C1=C\C(=O)OC
inactive: [1] 58.6% | [2] 61.2% | [3] 91.5% | [5] 71.6% | [18] 99.7% | [7] 81.3% | [8] 109% | [9] 97.9% | [10] 93.1% | [12] 73.6% | [13] 99% | [14] 95% | [19] 93.3% | [16] 27.7% | [17] 53.8%

COc1ccc(Nc2[nH]n3c(=O)cc(-c4ccccc4)nc3c2C(=O)Nc2ccc(C)cc2)c(OC)c1
inactive: [1] 89.6% | [2] 112% | [3] 56.3% | [5] 76.9% | [18] 98.4% | [6] 64% | [7] 87% | [9] 103% | [10] 89.8% | [11] 85.9% | [12] 74.7% | [13] 108% | [14] 88.5% | [15] 90.4% | [19] 108% | [16] 66.5% | [17] 69.4%
